Hits are enriched below; roughly 11% of the tested compounds scored in any of these assays.
NIH3T3 tox: Cytotoxic Profiling in NIH 3T3 Cell Line of Diverse Libraries Using Quantitative High-Throughput Screening; NIH 3T3 viability, CellTiter-Glo ATP luminescence, 48-72 h; Potency, µM (doses to about 96.7 µM), inactives show at the highest dose activity change, negative = cytotoxicity, usual class: inhibitors; hit rate 4.3% among 94,000; also: nearly all actives have a fitted effect of over 55% in size
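First NIH 3T3 cells are plated at 400 cells/well; next compound is pinned in; then plates incubate 48 or 72 hr at 37 °C; finally CellTiter-Glo is added and luminescence read after 10 min.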
FLuc inh: Firefly luciferase inhibition profiling of diverse chemical library using quantitative high-throughput screening; Potency, µM (series often up to 115 µM), actives largely listed as inhibitors; Luciferin 4-monooxygenase (Photinus pyralis), P08659; hit rate 2.5% among 76,000; AID 1347043, 2019; purified P. pyralis luciferase, luminescence, biochemical; also: nearly all actives have a fitted effect of over 65% in size
Target sequence (P08659 whole entry, looked up): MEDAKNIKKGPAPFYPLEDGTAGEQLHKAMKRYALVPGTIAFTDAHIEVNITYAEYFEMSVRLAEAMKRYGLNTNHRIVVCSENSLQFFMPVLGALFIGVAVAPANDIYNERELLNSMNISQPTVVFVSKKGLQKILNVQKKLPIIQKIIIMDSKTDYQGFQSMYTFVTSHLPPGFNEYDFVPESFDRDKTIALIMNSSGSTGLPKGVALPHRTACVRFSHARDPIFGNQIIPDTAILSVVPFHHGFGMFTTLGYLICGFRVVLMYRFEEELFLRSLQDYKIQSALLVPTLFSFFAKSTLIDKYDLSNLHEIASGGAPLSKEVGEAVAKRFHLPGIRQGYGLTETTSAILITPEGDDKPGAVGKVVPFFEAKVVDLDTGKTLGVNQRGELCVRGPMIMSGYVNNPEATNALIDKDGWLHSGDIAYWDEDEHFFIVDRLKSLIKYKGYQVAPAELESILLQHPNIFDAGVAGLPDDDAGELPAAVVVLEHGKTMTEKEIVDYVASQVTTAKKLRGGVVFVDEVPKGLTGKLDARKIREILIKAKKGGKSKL
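Biochemical qHTS: compound (6-point titration) added to 10uM D-luciferin plus 10uM ATP in Tris acetate pH 7.5 buffer with Mg, Tween-20 and BSA, then purified enzyme at 10nM; light output imaged.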
hNpr1 antagonist: Natriuretic polypeptide receptor (hNpr1) antagonism - Primary qHTS; Potency, µM (series often up to 46.3 µM), without a hit: at the highest dose activity change, negative = inhibition, hits mostly inhibitors; Atrial natriuretic peptide receptor 1 (Homo sapiens), P16066; AID 1347048, 2019; hit rate 1.6% among 76,000; HEK293 hNpr1 GloSensor cGMP, ANP-stimulated luminescence; calls by dose curve; also: nearly all actives have a fitted effect of over 60% in size
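HEK293 cells stably expressing human Npr1 and cGMP GloSensor pGS-40F, loaded 2 h with 2% GloSensor reagent, given compound 30 min at room temperature. Luminescence read before and 20 min after 0.1 nM hNppA.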
HEK293 tox: Cytotoxic Profiling in HEK 293 Cell Line of Diverse Libraries Using Quantitative High-Throughput Screening; Potency, µM (top dose mostly 115 µM), inactives show at the top dose activity change, negative = cytotoxicity, usual class: inhibitors; hit rate 6.6% among 94,000; AID 1345083, 2018; HEK 293 viability, ATP luminescence (CellTiter-Glo), 48-72 h; also: nearly all actives have a fitted effect of over 60% in size
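Read-out: CellTiter-Glo ATP luminescence. Cells: HEK 293, 250 cells/well. Exposure: 48 or 72 hr, 37 degree Celsius.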
* hit, by the source's call; i = inactive; u = inconclusive; x = no result shown; [ ] = remark or other dose. Unless noted, calls follow the shape of the dose curve; as a rule, active = well fitted curve in the direction sought with a large enough effect; inconclusive = small, poorly fitted or top-dose-only effect, or another doubt; inactive = no such curve, though single readings can be large; an effect the other way counts as inactive or inconclusive. % is scaled to controls: 0 for no effect and ±100 for the full control effect; potency is read from the fitted curve at half-maximal effect.

SMILES	NIH3T3 tox	FLuc inh	hNpr1 antagonist	HEK293 tox
O=C(NCCc1ccc(Cl)cc1)c1cc(-c2cccs2)c2cccn2n1	u	x	x	44.7µM*
COc1cc(F)ccc1-c1nc(-c2c(C)noc2C)cc2[nH]c(C)cc12	35.5µM*	i	-0.3%[70.6 µM]	u
CNC(=O)c1cc(C2CC2)nc2c1c(C1CCN(C(=O)Cc3ccc(F)cc3)CC1)nn2C	-10.1%	x	x	u
COc1ccc(-c2cc3c(=O)n(CCNC(=O)c4ccccc4C)ccn3n2)cc1	-20.7%	10µM*	-15.4%	u
Cc1cccc(CC(=O)N2CCC(n3cc(-c4nc(-c5ccccc5)no4)nn3)CC2)c1	i	i	-3.0%	-7.0%
CCN1CCN(CCNC(=O)c2cc(-c3ccc(Cl)cc3)cn2C)CC1	u	i	-0.8%	25.1µM*
COc1ccccc1-c1ccc(C(=O)N2CCC(NC(=O)Nc3ccc(Cl)cc3)CC2)cc1	u	x	x	31.6µM*
COc1cccc(-c2cccc(C(=O)N3CCN([S+](=O)([O-])c4ccccc4)CC3)c2)c1	u	x	x	35.5µM*
COc1cccc(C2CCN(Cc3cn(-c4ccccc4)nn3)C2)c1OC (stereo not drawn)	u	i	-4.3%	79.4µM*
N[C@@H]1CCN(Cc2ccccc2OCc2ccc(Cl)cc2)C[C@H]1O	28.2µM*	i	0.0%	22.4µM*
O=C(NCc1cccs1)[C@@H]1C[C@@H](O)[C@H](O)[C@@H]2NC(=S)N(c3ccc(OC(F)(F)F)cc3)[C@@H]21	u	44.7µM*	-5.3%	u
CCN1C(=O)C2CC3(CCN(C(=O)c4ccc(Cn5nc(C)cc5C)o4)CC3)CN2C1=O (stereo not drawn)	-18.1%	x	x	-7.8%
CNC(=O)c1ccc2c(c1)NC(C)(CNc1ccccc1)CO2 (stereo not drawn)	-24.0%[138 µM]	i	-4.0%[70.6 µM]	u
CC(C)(C)c1cc(C[C@H]2CNCC[C@H]2CC(=O)Nc2nccs2)no1	u	i	4.6%[70.6 µM]	100µM*
O=c1n(CCN2CCC(N[S+](=O)([O-])c3cccc(C(F)(F)F)c3)C2)nc2n1CCCC2 (stereo not drawn)	-3.0%	x	x	i
Cc1nn(-c2ccccc2)c2c1C(C)N(C1CN(C(=O)c3ccc(C(F)(F)F)cc3)C1)C2=O (stereo not drawn)	u	x	x	39.8µM*
O=C(CCC1CCCC1)NCc1nnc2cc(-c3nc(C4CC4)no3)ccn12	i	i	3.7%	i
Cc1cnc(C2CCOCC2)n1C1CCN(C(=O)C(C)Oc2ccccc2)CC1 (stereo not drawn)	-0.4%	i	-1.3%	-17.8%
COC(=O)[C@@H]1Cc2c([nH]c3ccccc23)[C@H]2C[C@@H](NCc3cccnc3)C[C@@H](c3ccc(OC(F)(F)F)cc3)N21	31.6µM*	i	6.4%	28.2µM*
COc1ccc(CN2C(=O)[C@@H]3C[C@@H](CN3Cc3ccccc3C)Oc3ccccc32)cc1	u	i	-30.1%[70.6 µM]	70.8µM*
COc1ccccc1-c1ccc(CN2CCCCC2C(=O)NCc2ccc3c(c2)OCO3)cc1 (stereo not drawn)	u	x	x	25.1µM*
Cn1ncc2c(C(=O)N3CCN(Cc4ccccc4)CC3)cc(-c3ccccc3F)nc21	u	x	x	39.8µM*
Cn1cc(CN[C@H]2[C@H](O)[C@H](O)C[C@@H]2c2cccnc2)c2ccccc21	u	i	1.4%[70.6 µM]	100µM*
Cc1nn(-c2ccccc2)c2c1C(C1CC1)N(C1CN(C(=O)c3ccccc3Cl)C1)C2=O (stereo not drawn)	12.6µM*	x	x	u
O=C1NCc2ccccc2CC12CCN(CC1=CCCCC1)C2 (stereo not drawn)	-3.6%	x	x	-22.9%
SMILES	NIH3T3 tox	FLuc inh	hNpr1 antagonist	HEK293 tox
COc1cc(SC)ccc1C(=O)N[C@H]1CCN2C(=O)N(c3ccc(Cl)cc3)C(=O)[C@@H]2C1	-34.2%	i	-21.6%	-30.8%
O=C(CCc1cccc(F)c1)N1CCN(Cc2ccccc2)CC(O)C1 (stereo not drawn)	-28.0%	i	2.6%	-23.0%
CCOC(=O)C1CCN(C(=O)C2CCc3nnc(-c4cccc(C(F)(F)F)c4)n32)CC1 (stereo not drawn)	-29.8%	x	x	-34.9%
COc1cccc(NC(=O)Cn2c(N3CCc4ccccc4C3)nc(C)cc2=O)c1	22.4µM*	i	u	20µM*
Cc1nc2c(c(-c3ccc(Cl)cc3)n1)CCN(C(=O)Nc1ccc(Cl)cc1)CC2	u	u	-23.5%	u
CCN(CC)c1ccc(NC(=O)CCn2ccn3nc4c(c3c2=O)CCCC4)c(C)c1	39.8µM*	i	-2.7%	u
COc1ccccc1-c1cc(C(=O)Nc2cccc(F)c2)c2cnn(C)c2n1	u	x	x	-29.7%
CNC(=O)c1ccc2nc(-c3cccc(C)n3)oc2c1	u	x	x	-28.9%
FC(F)Oc1cccc(CNC2CCC3(CCNCC3)CC2)c1	u	i	-4.8%	50.1µM*
CC(C)N1CCC(F)(c2nc(-c3ccccc3)no2)CC1	-22.1%	i	-3.4%	u
CC(C)CCN1C(=O)CC[C@]2(C(=O)NCc3cccc(Cl)c3)CCCC[C@@H]12	u	i	2.6%	u
C[C@]1(CO)C2CC[C@@H](O)[C@@H](CC(=O)N3CCC[C@H]3CO)[C@]2(C)CC[C@H]1OC(=O)Nc1ccccc1 (stereo partly drawn)	-19.1%	i	-9.7%	-3.8%
COc1ccc(C(=O)N2CCOCC3(CN(Cc4cc(C)cc(F)c4)C3)C2)cc1OC	u	i	-3.7%[70.6 µM]	8.91µM*
Cc1ccc(-c2nnc3ccc(NCCc4ccccc4)nn23)nc1	44.7µM*	i	-6.7%[70.6 µM]	56.2µM*
O=C(NCc1ccccc1)C1CCCN1Cc1ccc(-c2cncnc2)cc1 (stereo not drawn)	-20.6%	x	x	u
CN1CCN(C(=O)c2nc3sccn3c2-c2cccc(C(F)(F)F)c2)CC1	-21.7%	x	x	-8.5%
CO[C@H]1C(=O)N(C(C)C)[C@H]1C1CCN(C(=O)Cn2ccc(C)n2)CC1	-1.4%	25.1µM*	0.5%	0.1%
Cc1ccc(-c2cc(N3CCCN(C(=O)c4ccccc4F)CC3)n[nH]2)cc1C	u	i	-24.0%	28.2µM*
COc1ccc(-c2cc(-c3ccccc3)nc3c(C)noc23)cc1OC	u	i	-4.9%[70.6 µM]	-28.1%[172 µM]
COc1cccc(NC(=O)N2CC[C@H]3CC(=O)N(c4ccccc4)CC[C@H]3C2)c1	i	i	4.7%[70.6 µM]	i
CCC1(O)CCC12CCN(C(=O)CCC1CCCC1)CC2 (stereo not drawn)	-22.7%	x	x	u
O=C1[C@H]2CN(Cc3ccccc3Cl)C[C@H]2C(=O)N1CCN1CCc2ccccc2C1	u	i	-17.0%	u
